High-throughput results from PubChem.
The list is not random: actives were taken first. Their share in the collection is about 0.28%.
mcGAS lum: mouse cGAS inhibition by luminescence | Q8C6L5 | 0.15% of 160,000 active | inhibition, % at 12.5 µM | recombinant cGAS, Kinase-Glo ATP depletion luminescence;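 further: 0% = negative control wells and 100% = reference inhibitor with no enzyme activity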
hcGAS inh: human cGAS inhibition; Q8N884; recombinant h-cGAS, ATP depletion, Kinase-Glo luminescence; inhibition, % at 12.5 µM; 0.081% of 290,000 active;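 further: 0% = vehicle reaction and 100% = reaction without DNA for no activity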
Target sequence (Q8N884 whole entry, looked up): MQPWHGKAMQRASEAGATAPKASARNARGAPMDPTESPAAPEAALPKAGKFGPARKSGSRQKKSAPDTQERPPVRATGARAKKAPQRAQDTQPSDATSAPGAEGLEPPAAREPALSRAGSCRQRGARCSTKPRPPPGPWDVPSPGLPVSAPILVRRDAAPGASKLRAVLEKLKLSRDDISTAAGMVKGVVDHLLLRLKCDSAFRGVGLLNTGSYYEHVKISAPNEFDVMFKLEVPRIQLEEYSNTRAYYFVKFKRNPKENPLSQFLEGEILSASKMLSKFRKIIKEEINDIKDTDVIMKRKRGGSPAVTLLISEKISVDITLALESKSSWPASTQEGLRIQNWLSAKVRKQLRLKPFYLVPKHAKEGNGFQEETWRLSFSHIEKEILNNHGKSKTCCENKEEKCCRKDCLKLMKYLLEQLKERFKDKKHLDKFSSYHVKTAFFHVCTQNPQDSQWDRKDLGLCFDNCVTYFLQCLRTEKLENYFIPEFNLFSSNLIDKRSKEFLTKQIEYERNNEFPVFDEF
NPYLR7 ag: activates Aedes aegypti NPYLR7 receptor; HEK293T NPYLR7/Galpha15, GCaMP6s calcium fluorescence; activation, % at 10 µM; 0.15% of 270,000 active; in the data active means activation above about 40%;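 further: 0% = vehicle and 100% = reference agonist at the receptor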
An asterisk follows results filed as active; . = no result shown; ! = not active in a repeat. Unless noted, no stated cut-off is given here; in the data, active means inhibition above about 40%; inactive means the rest.

SMILES | mcGAS lum | hcGAS inh | NPYLR7 ag
C=c1c(C#N)c2[nH]c(N)c(C#N)c(C)c-2/c1=C\c1ccc(C(=O)OC)cc1 | -1 | -4 | 7
COc1cc(OC)c(C2=NOC3(CC(=O)N(c4cccc(Cl)c4)C3=O)C2)cc1OC (stereo unspecified) | . | -7 | 83*
CCN1C(=Cc2cc(C)[n+](CCOC)c(C)c2)Sc2ccccc21 | . | 4 | 124*
CCc1nc2n(n1)C(=O)C(C(c1ccc(OC)cc1)N1CCN(c3ccc(F)cc3)CC1)S2 (stereo unspecified) | -8 | -5 | -6
CCN(Cc1csc(COc2cccc(C)c2C)n1)C(=O)c1ccccc1F | 88* | -3 | 25
COc1ccc(C(=O)C=Cc2cccc(O)c2)cc1F | 23 | 1 | -2
Cn1ccsc1=NC(=O)c1cccc(NC(=O)C2Cc3ccccc3O2)c1 (stereo unspecified) | . | -2 | -1
CCOc1ccc2nc3cc(N)ccc3c(N)c2c1 | . | 99* | 72*
Oc1oc(-c2ccccc2Br)nc1C=Nc1ccccc1 | . | 15 | 65*
O=C(O)c1ccc(Cl)s1 | . | -1 | 3
Cc1cccc(NC(=O)c2n[nH]c([N+](=O)[O-])c2Br)c1C | -3 | 0 | -1
CN1C(=S)N(c2ccc3c(c2)OCO3)C(=O)/C1=C\c1cccc(OCCO)c1 | -3 | -1 | 34
Cc1ccc(Nc2nc(NCCN(C)C)nc3nccnc23)c(C)c1 | . | -7 | 9
COCCNc1ncnc2c1c(-c1ccccc1)cn2-c1ccc(C)cc1 | -7 | -2 | -5
COc1ccc(Cn2ccnc2CN(C(=O)c2cccc(OC)c2)c2ccccc2)cc1 | -4 | -5 | 21
O=C(O[C@@H]1Cc2c(O)cc(O)cc2O[C@@H]1c1cc(O)c(O)c(O)c1-c1c([C@H]2Oc3cc(O)cc(O)c3C[C@H]2O)cc(O)c(O)c1O)c1cc(O)c(O)c(O)c1 | 37 | 54* | -6
CC(C)C(C)NC(=O)COC(=O)c1cc(-c2ccco2)nc2ccccc12 (stereo unspecified) | -5 | -7 | -1
CCn1cc(C(=O)O)c(=O)c2cc(F)c(N3CCNCC3)cc21 | -4 | -2 | -3
COc1ccc(/C=C/C(=O)c2cc(O)ccc2O)cc1 | 53* | 2 | -6
O=C(Cc1cn2ccsc2n1)NN=C1CCSc2ccc(F)cc21 | . | -5 | 0
CCCCN(CC(=O)Nc1c(-c2ccccc2)c(C)nn1-c1ccccc1C)S(=O)(=O)c1ccc(F)cc1 | -5 | -2 | 48*
CC(C)N=c1c([N+](=O)[O-])nn(-c2ccc(Cl)cc2)n1O | -9 | -3 | 95*
Cc1ccc2oc(-c3ccc(NC(=O)c4cc(Br)ccc4Cl)cc3O)nc2c1 | -5 | -7 | 8
CSC(C)C(=O)Nc1ccc(I)cc1 (stereo unspecified) | -5 | -4 | 8
Cc1nc(NC(=O)C23CCC(C)(C(=O)C2)C3(C)C)sc1C (stereo unspecified) | . | -4 | -4
SMILES | mcGAS lum | hcGAS inh | NPYLR7 ag
S=c1[nH]nc(-c2cc(-c3cccs3)nc3ccccc23)o1 | . | 77* | -1
Cn1nc(C(=O)NCc2cn3c(n2)SCC3)c2c1CCCC2 | -14 | -3 | 13
COc1ccc(C=C(C#N)c2nc(-c3ccc(F)cc3)cs2)cc1O | -4 | -6 | 14
Cc1[nH]ccc1C(=O)N1CCC2CCCCC21 (stereo unspecified) | . | -5 | 3
CCOc1cc(/C=C2\C(=N)N3N=CSC3=NC2=O)cc(Br)c1OC(=O)c1ccccc1 | . | 2 | 74*
COc1cccc2c1C(=O)c1c(O)c3c(c(O)c1C2=O)C[C@@](O)(C(C)=O)C[C@@H]3OC1CC(N)C(O)C(C)O1 (stereo partly specified) | . | 61* | -3
CCc1c(C)nn(C)c1NC(=O)c1ccc(CN2CCN3CCCC3C2)cc1 (stereo unspecified) | -12 | 0 | -1
COc1ccccc1OCCCOc1ccc(Br)cc1Cl | . | 1 | 60*
CC(C)CN(Cc1ccsc1)CC(O)COc1ccc(Cl)cc1 (stereo unspecified) | -4 | -6 | 6
OC1(c2ccccc2)CCN(Cc2ccc(F)cc2Cl)C1 (stereo unspecified) | -13 | -10 | 15
N#Cc1c(N)oc(-c2cccs2)c1-c1cccs1 | . | 55* | -1
CC(C)Nc1ccc(NS(=O)(=O)NCc2ccccc2)cn1 | . | -8 | 63*
COc1cccc(OC)c1OCCCOc1ccc(Br)cc1Cl | . | -5 | -6
O=C(N=c1sccn1Cc1ccccc1)c1c[nH]c2ncccc12 | . | 2 | -3
O=C(O)C1(C(=O)O)CCC1.[NH2-].[NH2-].[Pt+2] | -4 | 0 | 2
COc1ccccc1C1=NOC(CN(Cc2ccccc2Cl)C(=O)NC(C)(C)C)C1 (stereo unspecified) | -11 | -10 | 11
c1ccc2[nH]c(SCc3cn4ccsc4n3)nc2c1 | . | -4 | 2
COc1ccccc1CCNC(=O)CCCn1nnnc1CN1CCC(C)CC1 | . | -5 | .
COc1ccc(CN2COc3ccc4c(c3C2)O/C(=C\c2ccncc2)C4=O)cc1 | -6 | -7 | 23
CC(=O)c1ccc(-n2c(=O)c3ccccc3c3ccccc3c2=O)cc1 | . | -6 | 4
Cn1ncc2c(N3CCCCC3)nc(N(CCO)Cc3ccccc3)nc21 | -8 | -6 | 1
CCCCN=C(N)N=C(N)N | . | -7 | -13
Cc1ccc(/C=C2\SC(=S)N(CCC(=O)O)C2=O)cc1 | -1 | 4 | -3
COc1ccc(-c2coc3cc(O)ccc3c2=O)c(OC)c1O | -2 | -2 | -4
O=C(O)c1ccc(C2Nc3c(F)cc(F)cc3C3C=CCC32)cc1 (stereo unspecified) | . | 6 | 18
SMILES | mcGAS lum | hcGAS inh | NPYLR7 ag
Clc1ccccc1CNCC1CC(c2ccccc2Cl)=NO1 (stereo unspecified) | -5 | -2 | -2
Cc1nc2ccccn2c(=O)c1NC(=O)Nc1cc(Cl)ccc1Cl | -6 | -3 | -3
Cc1cc(NC(=O)CCl)ccc1N1CCCC1 | 1 | 0 | 5
COCCCN1COc2ccc3c(c2C1)O/C(=C\c1cc(OC)c(OC)c(OC)c1)C3=O | -10 | -8 | 61*
COc1cc(C=C(C#N)S(=O)(=O)c2ccc(Cl)cc2)cc(Cl)c1O | . | -1 | 118*
Nc1nc(Cl)nc2c1ncn2[C@@H]1O[C@H](CO)[C@H](O)C1O (stereo partly specified) | -3 | -2 | 97*
CCOc1cc(C=CC(=O)c2ccc3c(c2)OCCO3)cc(Br)c1OCC | -7 | -8 | 3
Cc1cc(C(=O)NCCc2nc3ccccc3[nH]2)n[nH]1 | . | -6 | -7
CCOc1ccc(/C=C2N=C(/C=C/c3ccc(C)cc3)OC\2=O)cc1 | . | -2 | 0
O=C(O)c1cccnc1C(=O)O | -4 | 53*! | 3
NC(=O)N/N=c1\oc2ccccc2cc1-c1nc2ccccc2[nH]1 | 48* | -5 | -2
O=[N+]([O-])c1cc(S(=O)(=O)C(F)(F)F)ccc1Sc1nnnn1-c1ccccc1 | 12 | -7 | 0
O=C(CSc1nc2ccccc2c(=O)n1C1CC1)c1ccc(O)c(O)c1 | -5 | -2 | 1
COc1ccc(N2C(=O)C3N=NN(Cc4ccccc4C)C3C2=O)cc1 (stereo unspecified) | -5 | -4 | -6
CCCNc1nc2c(C)cccn2c(=O)c1C=C1SC(=S)N(CCc2ccccc2)C1=O | -6 | -6 | 2
CCOC(=O)C1=C(O)/C(=C\c2ccc(N(C)C)cc2)SC1=Nc1ccc(OC)cc1OC | 0 | 2 | 79*
Cc1csc(C(NC(=O)NC2CC(=O)N(C3CC3C)C2)C2CC2)n1 (stereo unspecified) | . | -2 | -3
COC(=O)c1ccc(C2C3=C(CC(C)(C)CC3=O)OC3=C2C(=O)CC(C)(C)C3)cc1 | -3 | 2 | 15
NS(=O)(=O)c1ccc2[nH]c(=O)c3n[nH]c(=O)n3c2c1 | . | 4 | 11
